# Test system: PPARa:RXRa (NR concentration 270 nM, RXRa partner concentration 90 nM)
# Test: PBM binding z-score (relative to random genomic background probes); higher = stronger binding; sequences stand for … in GC…GCGATTGACAGCGTAGAATGAAGG
# How it was run: (§1)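 Ligand-free nuclear receptor dimers were applied to custom Agilent 4×180K protein-binding microarrays whose double-stranded probes carried direct-repeat seeds, single-nucleotide variants, half-site ablations and random human genomic background sequences in 34-nt variable regions. Incubation lasted 1 h. Binding z-scores were computed against the random background probes from regression-normalized fluorescence.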
row,Sequence,PBM binding z-score
1,TAGCTTAGGTCATGGGCCAGTATACCACGCGAAC,4.23
2,ACAGACAGGTGATGAAGGTAACTCGGGCTATCAT,0.0611
3,GCTGCTAGGTCAGGTTGGTCACCTAACGGGTACG,1.56
4,ATCTCTAGGTAACAAGTCCAGTGAAAGAGAGGAC,0.632
5,CCTTACGGGTCACTCCAGGGTATAGCATCGGAGT,4.27
6,TCTGCAAGGTCAACGATGGTCAGCTAATCTGCTA,5.41
7,CCGAGTAGGTTATTGGGCATTCAGGCAACGGTGA,0.768
8,TCATGTAGGTAAATGCTAGGTGAAAGTCCGATCT,1.33
9,ACTTACGGGTCAACGAGGTTATAGTACGCGTATA,5.76
10,TAGCCTAGGTCATTGGGCCAGTATTGTACGCATC,3.66
11,GCTTACGGGTCAAAGGTTATAGCTTGAATAGAAT,6.66
12,CCGACTGGGGCATGAGGTTACCATAAGCCAGCCC,1.72
13,TCGAGTACGTTAGGGGCATTCAGAATGGCGTCGA,0.403
14,TCTTGTAGATCTAAGGTTAAGAAAGCCGAAGCCT,1.98
15,CCGAGTAGGTTATAGGGCATTCAGGCAACGGTGA,3.47
16,GTGACTGGGGCATCAGCAGGTTACCATAACTTAA,1.75
17,CCTTACGGGTCACTACAGGTTATAGCATCGGAGT,4.69
18,AGAATGAGGTTGTTAAGATCAGGGAATTGCGGTC,0.298
19,ACTAGCCGGCCAAGGGTCACTCAAGATTAGTCCG,3.81
20,CAAACTAGGTCAAGGTCACAGTCGGTTTGTGCCA,6.25

row,Sequence,PBM binding z-score
1,AGAATGAGGTTATACGGAGATCAGGGAAGAAAGT,3.29
2,CTCGAAAGGTTGGTTGAGGTGAGTATACGGATAA,0.843
3,AGTCAAAGTTCAGGACGAGGTAACTTAAAGCACG,3.59
4,TCTCGGAGGACACTAAGGTCAGAGCTTTCCAGAG,2.32
5,GGAAGGAGGGCAAAGTTGATAGCATCTGTCGACG,4.14
6,ATCGAAAGGTCGTGAGGTGAGTCTACAGAAAGGC,4.99
7,AGTCAAAGTTCATCTAGGTACCGTAAGATATGCT,4.76
8,AGAATGAGGCTATTAAGATCAGGGAATTGCGGTC,-0.226
9,TCGAGTAGGTTAGTGGCATTCAGAATGGCGTCGA,0.197
10,CCTAGCAGGCCAGGGTCCCTCAAGCATTTCGCTT,-0.381
11,TCATATAGGTAAACAGGTCAAAGTCCGTAAGTTA,4.55
12,CGAACTAGTTCAGAACAGGACAGTGAAGGATGAT,-0.356
13,TCATATAGGTAAACAGGTGAATGTCCGTAAGTTA,2.02
14,ATCTCTAGGTAACAAGTTCAGGGAAAGAGAGGAC,1.97
15,AGAACGAGGACAATGAGTTGATAGCACGGGTGGC,-0.365
16,AGAGTGAGGTTAAGATCAGGGAAACAGAATACAT,3.15
17,CCTACTGGGCCATCAGGTCATCGATATCAACGTT,2.79
18,TCTAGTTGGTCAAAGGTCACTCACTCGAAATGCG,6.16
19,CGTCCAAGGTCAAGGTAAGTGAAAGAGACTCGAA,5.58

# Test system: PPARg:RXRa (NR concentration 180 nM, RXRa partner concentration 90 nM)
# Test: as above
# How it was run: as §1
row,Sequence,PBM binding z-score
1,TAGCTTAGGTCATGGGCCAGTATACCACGCGAAC,2.88
2,ACAGACAGGTGATGAAGGTAACTCGGGCTATCAT,0.471
3,GCTGCTAGGTCAGGTTGGTCACCTAACGGGTACG,0.627
4,ATCTCTAGGTAACAAGTCCAGTGAAAGAGAGGAC,1.2
5,CCTTACGGGTCACTCCAGGGTATAGCATCGGAGT,3.23
6,TCTGCAAGGTCAACGATGGTCAGCTAATCTGCTA,4.78
7,CCGAGTAGGTTATTGGGCATTCAGGCAACGGTGA,1.19
8,TCATGTAGGTAAATGCTAGGTGAAAGTCCGATCT,0.723
9,ACTTACGGGTCAACGAGGTTATAGTACGCGTATA,5.66
10,TAGCCTAGGTCATTGGGCCAGTATTGTACGCATC,3.19
11,GCTTACGGGTCAAAGGTTATAGCTTGAATAGAAT,11.3
12,CCGACTGGGGCATGAGGTTACCATAAGCCAGCCC,2.04
13,TCGAGTACGTTAGGGGCATTCAGAATGGCGTCGA,0.0548
14,TCTTGTAGATCTAAGGTTAAGAAAGCCGAAGCCT,1.85
15,CCGAGTAGGTTATAGGGCATTCAGGCAACGGTGA,6.04
16,GTGACTGGGGCATCAGCAGGTTACCATAACTTAA,1.86
17,CCTTACGGGTCACTACAGGTTATAGCATCGGAGT,3.41
18,AGAATGAGGTTGTTAAGATCAGGGAATTGCGGTC,0.171
19,ACTAGCCGGCCAAGGGTCACTCAAGATTAGTCCG,5.6
20,CAAACTAGGTCAAGGTCACAGTCGGTTTGTGCCA,9.88

row,Sequence,PBM binding z-score
1,AGAATGAGGTTATACGGAGATCAGGGAAGAAAGT,1.7
2,CTCGAAAGGTTGGTTGAGGTGAGTATACGGATAA,-0.0296
3,AGTCAAAGTTCAGGACGAGGTAACTTAAAGCACG,4.72
4,TCTCGGAGGACACTAAGGTCAGAGCTTTCCAGAG,0.459
5,GGAAGGAGGGCAAAGTTGATAGCATCTGTCGACG,7.61
6,ATCGAAAGGTCGTGAGGTGAGTCTACAGAAAGGC,3.79
7,AGTCAAAGTTCATCTAGGTACCGTAAGATATGCT,6.25
8,AGAATGAGGCTATTAAGATCAGGGAATTGCGGTC,0.441
9,TCGAGTAGGTTAGTGGCATTCAGAATGGCGTCGA,-0.294
10,CCTAGCAGGCCAGGGTCCCTCAAGCATTTCGCTT,-0.884
11,TCATATAGGTAAACAGGTCAAAGTCCGTAAGTTA,5.08
12,CGAACTAGTTCAGAACAGGACAGTGAAGGATGAT,0.524
13,TCATATAGGTAAACAGGTGAATGTCCGTAAGTTA,2.31
14,ATCTCTAGGTAACAAGTTCAGGGAAAGAGAGGAC,1.74
15,AGAACGAGGACAATGAGTTGATAGCACGGGTGGC,1.06
16,AGAGTGAGGTTAAGATCAGGGAAACAGAATACAT,1.43
17,CCTACTGGGCCATCAGGTCATCGATATCAACGTT,3.18
18,TCTAGTTGGTCAAAGGTCACTCACTCGAAATGCG,11.5
19,CGTCCAAGGTCAAGGTAAGTGAAAGAGACTCGAA,5.26

# Reference: the supplement of paper PMC6555819
